# Assay results as given in article PMC7862700, “An all-to-all approach to the identification of sequence-specific readers for epigenetic DNA modifications on cytosine”.
# Key:
# Experiment in all cases: DAPPL (digital affinity profiling via proximity ligation, sequencing); 10 mM Tris-HCl pH 7.5, 50 mM NaCl, 1 mM DTT, 4% glycerol, room temperature, 30 min; GST-TFs on glutathione beads, 16-mer random dsDNA library, 0.1% formaldehyde crosslink after washing; high values mean tight binding
# FLI1 = biological target: T1, FLI1 (Homo sapiens, UniProt Q01543 1-452); conditions: protein: recombinant; tags: N-terminal GST; dsDNA, one strand shown
# T1 sequence: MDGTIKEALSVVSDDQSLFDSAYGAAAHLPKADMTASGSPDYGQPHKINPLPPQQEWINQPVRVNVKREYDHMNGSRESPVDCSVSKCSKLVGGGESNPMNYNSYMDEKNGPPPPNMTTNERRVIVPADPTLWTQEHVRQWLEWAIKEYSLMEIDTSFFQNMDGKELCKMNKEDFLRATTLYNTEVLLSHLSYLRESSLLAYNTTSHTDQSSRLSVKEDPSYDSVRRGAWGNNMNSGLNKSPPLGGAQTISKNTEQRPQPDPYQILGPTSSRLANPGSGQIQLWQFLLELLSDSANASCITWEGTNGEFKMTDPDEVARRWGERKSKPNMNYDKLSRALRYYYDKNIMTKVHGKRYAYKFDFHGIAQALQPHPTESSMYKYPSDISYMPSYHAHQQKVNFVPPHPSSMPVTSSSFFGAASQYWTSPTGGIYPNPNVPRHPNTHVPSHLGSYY
# How it was run: (§1)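 The binding signal reported is, for every hexamer, its read frequency for a factor over its read frequency for the tag-only sample. Reads came from pools of yeast-expressed, GST-fused human transcription factors on glutathione beads, barcoded with DNA and mixed with that sample, which were incubated with 200 nmole of a random double-stranded 16-mer DNA library in Tris/NaCl/DTT/glycerol buffer at room temperature for 30 min. After washing, the pools were crosslinked with 0.1% formaldehyde, proximity-ligated with BsaI/T4 ligase for 1 h at 37 °C, PCR-amplified and sequenced on an Illumina NextSeq500.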
# ELK1 = biological target: T2, ELK1 (Homo sapiens, UniProt P19419 1-428); conditions: protein: recombinant; tags: N-terminal GST; dsDNA, one strand shown
# T2 sequence: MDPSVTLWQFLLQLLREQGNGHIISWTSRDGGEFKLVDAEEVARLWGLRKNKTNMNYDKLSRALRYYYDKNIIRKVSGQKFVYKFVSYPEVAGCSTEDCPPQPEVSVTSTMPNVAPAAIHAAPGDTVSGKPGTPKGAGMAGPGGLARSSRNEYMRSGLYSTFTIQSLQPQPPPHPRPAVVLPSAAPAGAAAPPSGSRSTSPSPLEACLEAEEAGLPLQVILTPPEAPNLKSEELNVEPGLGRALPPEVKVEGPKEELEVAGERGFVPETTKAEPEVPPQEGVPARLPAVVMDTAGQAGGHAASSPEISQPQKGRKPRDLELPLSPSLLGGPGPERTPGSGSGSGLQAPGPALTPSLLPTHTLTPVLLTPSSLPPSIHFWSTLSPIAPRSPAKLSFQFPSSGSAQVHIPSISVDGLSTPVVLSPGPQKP
# How it was run: as §1
# GABPA = biological target: T3, GABPA (Homo sapiens, UniProt Q06546 1-454); conditions: protein: recombinant; tags: N-terminal GST; dsDNA, one strand shown
# T3 sequence: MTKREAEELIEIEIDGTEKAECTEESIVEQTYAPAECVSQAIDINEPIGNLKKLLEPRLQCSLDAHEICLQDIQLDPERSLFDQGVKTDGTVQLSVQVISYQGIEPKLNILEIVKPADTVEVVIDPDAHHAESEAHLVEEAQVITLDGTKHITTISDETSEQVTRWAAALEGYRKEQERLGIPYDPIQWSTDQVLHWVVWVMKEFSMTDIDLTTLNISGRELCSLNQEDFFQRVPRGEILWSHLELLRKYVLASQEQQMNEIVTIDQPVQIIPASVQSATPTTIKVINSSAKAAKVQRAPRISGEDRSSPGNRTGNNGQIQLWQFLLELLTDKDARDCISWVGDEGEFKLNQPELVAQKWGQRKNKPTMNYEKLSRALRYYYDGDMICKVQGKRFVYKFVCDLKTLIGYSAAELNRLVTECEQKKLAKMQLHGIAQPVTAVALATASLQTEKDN
# How it was run: as §1
# ERG = biological target: T4, ERG (Homo sapiens, UniProt P11308 1-479); conditions: protein: recombinant; tags: N-terminal GST; dsDNA, one strand shown
# T4 sequence: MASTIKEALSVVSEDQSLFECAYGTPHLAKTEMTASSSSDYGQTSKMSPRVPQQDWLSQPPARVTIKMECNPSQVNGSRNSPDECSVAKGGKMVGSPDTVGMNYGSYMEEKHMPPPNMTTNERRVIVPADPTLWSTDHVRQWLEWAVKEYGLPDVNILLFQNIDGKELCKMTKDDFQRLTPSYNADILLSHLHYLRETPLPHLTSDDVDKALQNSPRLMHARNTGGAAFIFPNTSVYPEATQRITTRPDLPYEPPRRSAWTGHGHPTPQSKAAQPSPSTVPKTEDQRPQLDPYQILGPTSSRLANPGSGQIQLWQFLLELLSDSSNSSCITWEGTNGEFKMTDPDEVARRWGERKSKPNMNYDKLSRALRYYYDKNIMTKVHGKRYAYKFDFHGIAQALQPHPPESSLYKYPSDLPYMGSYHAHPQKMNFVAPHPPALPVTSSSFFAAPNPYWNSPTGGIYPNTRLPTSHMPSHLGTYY
# How it was run: as §1
# ELF1 = ELF1 (Homo sapiens, UniProt P32519 1-619); conditions: protein: recombinant; tags: N-terminal GST; dsDNA, one strand shown
# ELF1, sequence (P32519 whole entry): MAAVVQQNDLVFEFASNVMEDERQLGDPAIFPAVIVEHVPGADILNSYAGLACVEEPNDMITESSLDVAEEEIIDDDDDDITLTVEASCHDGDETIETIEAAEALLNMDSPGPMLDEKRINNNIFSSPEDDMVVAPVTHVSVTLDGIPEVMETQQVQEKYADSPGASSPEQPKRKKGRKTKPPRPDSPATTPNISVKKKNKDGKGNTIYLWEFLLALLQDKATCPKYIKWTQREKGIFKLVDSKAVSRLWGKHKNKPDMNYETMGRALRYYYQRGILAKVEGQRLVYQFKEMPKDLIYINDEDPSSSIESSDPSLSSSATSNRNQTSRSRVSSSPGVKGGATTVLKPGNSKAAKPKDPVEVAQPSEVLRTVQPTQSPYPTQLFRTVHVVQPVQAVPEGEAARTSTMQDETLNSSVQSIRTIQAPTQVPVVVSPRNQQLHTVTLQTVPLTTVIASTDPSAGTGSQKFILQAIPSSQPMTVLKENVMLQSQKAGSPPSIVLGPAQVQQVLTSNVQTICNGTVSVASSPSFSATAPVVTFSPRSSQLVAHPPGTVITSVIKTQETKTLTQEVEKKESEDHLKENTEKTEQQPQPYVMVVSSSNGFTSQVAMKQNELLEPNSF
# How it was run: as §1
# EHF = biological target: T5, EHF (Homo sapiens, UniProt Q9NZC4 1-300); conditions: protein: recombinant; tags: N-terminal GST; dsDNA, one strand shown
# T5 sequence: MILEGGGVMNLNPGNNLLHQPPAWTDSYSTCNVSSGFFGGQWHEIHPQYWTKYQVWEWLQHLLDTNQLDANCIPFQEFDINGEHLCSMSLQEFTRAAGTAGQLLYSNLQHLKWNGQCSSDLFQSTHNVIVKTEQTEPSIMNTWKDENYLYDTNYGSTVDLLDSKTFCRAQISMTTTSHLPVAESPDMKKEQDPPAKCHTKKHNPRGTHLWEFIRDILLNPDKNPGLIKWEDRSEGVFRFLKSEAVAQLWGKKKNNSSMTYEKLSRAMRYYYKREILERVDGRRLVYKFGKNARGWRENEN
# How it was run: as §1
# SPI1 = SPI1 (Homo sapiens, UniProt P17947 1-270); conditions: protein: recombinant; tags: N-terminal GST; dsDNA, one strand shown
# How it was run: as §1
# SPIB = SPIB (Homo sapiens, UniProt Q01892 1-262); conditions: protein: recombinant; tags: N-terminal GST; dsDNA, one strand shown
# SPIB, sequence (Q01892 whole entry): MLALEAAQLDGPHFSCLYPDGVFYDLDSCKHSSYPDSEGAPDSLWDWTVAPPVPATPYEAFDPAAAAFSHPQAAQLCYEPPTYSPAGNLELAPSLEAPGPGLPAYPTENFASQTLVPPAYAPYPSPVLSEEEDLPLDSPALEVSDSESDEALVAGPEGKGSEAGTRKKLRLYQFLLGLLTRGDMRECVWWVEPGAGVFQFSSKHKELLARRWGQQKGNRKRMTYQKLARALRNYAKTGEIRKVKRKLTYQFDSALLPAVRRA
# How it was run: as §1
# ELK3 = biological target: T6, ELK3 (Homo sapiens, UniProt P41970 1-407); conditions: protein: recombinant; tags: N-terminal GST; dsDNA, one strand shown
# T6 sequence: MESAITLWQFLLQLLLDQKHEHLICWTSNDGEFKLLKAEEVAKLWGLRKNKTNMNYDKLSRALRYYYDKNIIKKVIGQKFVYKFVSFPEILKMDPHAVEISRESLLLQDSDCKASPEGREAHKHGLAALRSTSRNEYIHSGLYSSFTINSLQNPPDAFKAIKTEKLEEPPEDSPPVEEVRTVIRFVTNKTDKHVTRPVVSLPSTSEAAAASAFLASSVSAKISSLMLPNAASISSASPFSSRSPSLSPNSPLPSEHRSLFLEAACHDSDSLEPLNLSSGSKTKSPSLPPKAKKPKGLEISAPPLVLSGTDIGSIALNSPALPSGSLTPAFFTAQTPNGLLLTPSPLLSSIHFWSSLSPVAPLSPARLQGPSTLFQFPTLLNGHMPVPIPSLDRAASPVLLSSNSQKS
# How it was run: as §1
# FEV = biological target: T7, FEV (Homo sapiens, UniProt Q99581 1-238); conditions: protein: recombinant; tags: N-terminal GST; dsDNA, one strand shown
# T7 sequence: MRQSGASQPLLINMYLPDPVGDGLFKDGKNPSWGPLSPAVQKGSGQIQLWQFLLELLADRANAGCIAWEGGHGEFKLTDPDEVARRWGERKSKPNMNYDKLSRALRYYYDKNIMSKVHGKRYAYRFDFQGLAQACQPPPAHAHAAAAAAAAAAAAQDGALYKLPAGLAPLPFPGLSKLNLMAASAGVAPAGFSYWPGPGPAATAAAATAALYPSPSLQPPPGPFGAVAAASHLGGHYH
# How it was run: as §1
# ETV5 = ETV5 (Homo sapiens, UniProt P41161 1-510); conditions: protein: recombinant; tags: N-terminal GST; dsDNA, one strand shown
# ETV5, sequence (P41161 whole entry): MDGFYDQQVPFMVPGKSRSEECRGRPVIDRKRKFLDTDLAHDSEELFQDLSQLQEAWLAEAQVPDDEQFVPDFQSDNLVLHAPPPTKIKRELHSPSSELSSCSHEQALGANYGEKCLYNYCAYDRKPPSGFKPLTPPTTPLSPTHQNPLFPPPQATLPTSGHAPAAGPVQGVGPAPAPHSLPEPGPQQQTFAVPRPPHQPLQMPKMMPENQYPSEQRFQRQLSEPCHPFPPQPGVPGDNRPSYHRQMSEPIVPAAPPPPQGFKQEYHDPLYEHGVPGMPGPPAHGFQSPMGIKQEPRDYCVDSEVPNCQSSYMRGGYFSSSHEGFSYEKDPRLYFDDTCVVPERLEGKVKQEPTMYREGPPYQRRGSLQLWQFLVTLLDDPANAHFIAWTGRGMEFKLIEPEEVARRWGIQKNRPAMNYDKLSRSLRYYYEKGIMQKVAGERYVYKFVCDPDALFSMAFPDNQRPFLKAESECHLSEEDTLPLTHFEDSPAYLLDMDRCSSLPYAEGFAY
# How it was run: as §1
# HSF1 = HSF1 (Homo sapiens, UniProt Q00613 1-529); conditions: protein: recombinant; tags: N-terminal GST; chain copies: 3; dsDNA, one strand shown
# HSF1, sequence (Q00613 whole entry): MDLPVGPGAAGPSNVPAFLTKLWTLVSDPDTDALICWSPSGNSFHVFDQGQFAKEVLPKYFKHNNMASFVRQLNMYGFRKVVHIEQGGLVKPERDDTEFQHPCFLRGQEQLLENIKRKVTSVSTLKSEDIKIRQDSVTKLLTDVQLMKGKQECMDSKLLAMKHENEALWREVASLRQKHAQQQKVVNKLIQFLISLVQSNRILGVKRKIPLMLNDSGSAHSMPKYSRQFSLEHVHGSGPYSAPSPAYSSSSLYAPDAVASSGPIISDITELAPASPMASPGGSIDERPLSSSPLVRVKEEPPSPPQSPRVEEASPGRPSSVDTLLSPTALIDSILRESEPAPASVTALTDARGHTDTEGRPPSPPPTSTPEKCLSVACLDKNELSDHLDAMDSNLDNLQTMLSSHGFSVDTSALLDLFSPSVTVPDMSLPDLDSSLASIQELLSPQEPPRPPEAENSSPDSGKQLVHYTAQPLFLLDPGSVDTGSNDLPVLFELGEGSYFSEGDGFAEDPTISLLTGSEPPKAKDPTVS
# How it was run: as §1
# SPIC = biological target: T8, SPIC (Homo sapiens, UniProt Q8N5J4 1-248); conditions: protein: recombinant; tags: N-terminal GST; dsDNA, one strand shown
# T8 sequence: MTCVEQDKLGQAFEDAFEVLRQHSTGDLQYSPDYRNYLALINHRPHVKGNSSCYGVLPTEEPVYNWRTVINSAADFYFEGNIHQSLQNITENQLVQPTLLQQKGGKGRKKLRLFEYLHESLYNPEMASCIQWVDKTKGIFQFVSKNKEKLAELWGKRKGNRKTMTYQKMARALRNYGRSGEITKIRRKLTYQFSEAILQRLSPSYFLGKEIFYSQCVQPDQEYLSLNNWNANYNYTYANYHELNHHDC
# How it was run: as §1
# ELF4 = ELF4 (Homo sapiens, UniProt Q99607 1-663); conditions: protein: recombinant; tags: N-terminal GST; dsDNA, one strand shown
# ELF4, sequence (Q99607 whole entry): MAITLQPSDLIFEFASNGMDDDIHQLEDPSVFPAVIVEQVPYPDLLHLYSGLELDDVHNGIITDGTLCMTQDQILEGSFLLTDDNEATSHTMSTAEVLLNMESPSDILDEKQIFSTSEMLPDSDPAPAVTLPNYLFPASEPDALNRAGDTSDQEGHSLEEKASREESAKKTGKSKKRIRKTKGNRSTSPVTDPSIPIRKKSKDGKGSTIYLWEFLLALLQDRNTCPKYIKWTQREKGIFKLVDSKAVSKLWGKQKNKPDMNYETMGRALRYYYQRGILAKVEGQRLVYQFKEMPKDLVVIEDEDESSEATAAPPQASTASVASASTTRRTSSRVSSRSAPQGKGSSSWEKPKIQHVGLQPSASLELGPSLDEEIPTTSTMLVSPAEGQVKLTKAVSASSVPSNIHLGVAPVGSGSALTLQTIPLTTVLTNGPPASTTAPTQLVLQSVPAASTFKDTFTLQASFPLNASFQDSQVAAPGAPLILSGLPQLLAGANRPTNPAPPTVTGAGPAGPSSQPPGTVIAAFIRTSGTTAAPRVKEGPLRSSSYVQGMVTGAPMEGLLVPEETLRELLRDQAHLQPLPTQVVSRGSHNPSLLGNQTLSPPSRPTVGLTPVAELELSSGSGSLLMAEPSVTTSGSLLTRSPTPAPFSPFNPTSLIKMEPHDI
# How it was run: as §1
# ELK4 = biological target: T9, ELK4 (Homo sapiens, UniProt P28324-2 1-405); conditions: protein: recombinant; tags: N-terminal GST; dsDNA, one strand shown
# T9 sequence: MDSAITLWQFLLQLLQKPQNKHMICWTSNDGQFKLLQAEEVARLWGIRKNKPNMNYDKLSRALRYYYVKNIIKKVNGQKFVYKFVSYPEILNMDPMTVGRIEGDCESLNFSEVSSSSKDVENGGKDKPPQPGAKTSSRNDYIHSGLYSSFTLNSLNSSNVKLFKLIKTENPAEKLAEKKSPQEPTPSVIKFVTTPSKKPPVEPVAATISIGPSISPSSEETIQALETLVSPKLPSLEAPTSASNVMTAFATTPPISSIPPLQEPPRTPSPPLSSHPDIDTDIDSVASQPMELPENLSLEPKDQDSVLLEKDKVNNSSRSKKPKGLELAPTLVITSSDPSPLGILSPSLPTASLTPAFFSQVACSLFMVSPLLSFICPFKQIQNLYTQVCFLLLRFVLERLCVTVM
# How it was run: as §1
# ETV2 = biological target: T10, ETV2 (Homo sapiens, UniProt O00321 1-342); conditions: protein: recombinant; tags: N-terminal GST; dsDNA, one strand shown
# T10 sequence: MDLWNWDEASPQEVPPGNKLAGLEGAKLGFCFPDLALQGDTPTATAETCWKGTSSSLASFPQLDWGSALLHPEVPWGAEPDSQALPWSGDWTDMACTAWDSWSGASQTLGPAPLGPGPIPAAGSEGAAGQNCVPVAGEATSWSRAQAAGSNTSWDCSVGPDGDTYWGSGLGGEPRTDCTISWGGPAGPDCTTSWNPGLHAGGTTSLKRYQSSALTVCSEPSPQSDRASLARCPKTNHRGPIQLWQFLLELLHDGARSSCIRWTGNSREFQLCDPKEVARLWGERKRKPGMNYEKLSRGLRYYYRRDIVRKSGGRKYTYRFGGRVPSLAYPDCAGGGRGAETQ
# How it was run: as §1
# ELF3 = biological target: T11, ELF3 (Homo sapiens, UniProt P78545 1-371); conditions: protein: recombinant; tags: N-terminal GST; dsDNA, one strand shown
# T11 sequence: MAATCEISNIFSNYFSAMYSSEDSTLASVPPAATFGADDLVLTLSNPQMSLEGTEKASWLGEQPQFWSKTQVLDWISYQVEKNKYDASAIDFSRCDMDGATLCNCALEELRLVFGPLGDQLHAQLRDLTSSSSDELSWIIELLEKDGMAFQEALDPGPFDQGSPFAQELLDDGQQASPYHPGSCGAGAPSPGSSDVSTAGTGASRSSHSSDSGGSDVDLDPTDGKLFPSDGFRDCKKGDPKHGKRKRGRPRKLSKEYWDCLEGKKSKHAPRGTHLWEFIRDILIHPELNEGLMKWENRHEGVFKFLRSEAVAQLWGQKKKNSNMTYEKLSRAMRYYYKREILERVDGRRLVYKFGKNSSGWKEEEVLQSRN
# How it was run: as §1
# CRX = CRX (Homo sapiens, UniProt O43186 1-299); conditions: protein: recombinant; tags: N-terminal GST; dsDNA, one strand shown
# CRX, sequence (O43186 whole entry): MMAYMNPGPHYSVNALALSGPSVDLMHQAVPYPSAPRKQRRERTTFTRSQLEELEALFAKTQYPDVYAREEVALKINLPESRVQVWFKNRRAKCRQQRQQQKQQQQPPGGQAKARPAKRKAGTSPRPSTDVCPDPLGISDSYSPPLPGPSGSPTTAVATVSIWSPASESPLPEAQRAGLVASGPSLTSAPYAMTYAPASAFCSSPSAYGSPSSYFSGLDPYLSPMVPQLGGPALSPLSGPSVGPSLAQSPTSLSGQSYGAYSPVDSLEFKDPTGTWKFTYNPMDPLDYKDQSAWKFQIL
# How it was run: as §1
# ETV1 = ETV1 (Homo sapiens, UniProt P50549 1-477); conditions: protein: recombinant; tags: N-terminal GST; dsDNA, one strand shown
# ETV1, sequence (P50549 whole entry): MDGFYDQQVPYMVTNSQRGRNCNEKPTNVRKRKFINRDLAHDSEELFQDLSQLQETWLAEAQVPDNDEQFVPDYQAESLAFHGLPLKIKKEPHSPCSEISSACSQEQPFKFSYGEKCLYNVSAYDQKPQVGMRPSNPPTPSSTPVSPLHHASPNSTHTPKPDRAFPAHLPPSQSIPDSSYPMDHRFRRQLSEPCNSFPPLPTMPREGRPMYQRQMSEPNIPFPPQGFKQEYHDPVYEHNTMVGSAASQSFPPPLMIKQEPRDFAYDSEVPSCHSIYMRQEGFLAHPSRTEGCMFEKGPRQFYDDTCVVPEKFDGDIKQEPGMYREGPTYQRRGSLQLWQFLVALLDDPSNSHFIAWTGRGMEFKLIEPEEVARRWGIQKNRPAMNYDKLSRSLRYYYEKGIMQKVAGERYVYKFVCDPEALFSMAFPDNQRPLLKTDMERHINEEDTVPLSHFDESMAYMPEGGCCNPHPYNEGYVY
# How it was run: as §1
sequence,measurement,setting,value
ACTTCA,binding signal,FLI1,"1.43 fold enrichment (6-mer frequency, TF over GST control)"
same,binding signal,ELK1,"1.41 fold enrichment (6-mer frequency, TF over GST control)"
same,binding signal,GABPA,"1.45 fold enrichment (6-mer frequency, TF over GST control)"
same,binding signal,ERG,"1.4 fold enrichment (6-mer frequency, TF over GST control)"
same,binding signal,ELF1,"1.42 fold enrichment (6-mer frequency, TF over GST control)"
same,binding signal,EHF,"1.35 fold enrichment (6-mer frequency, TF over GST control)"
same,binding signal,SPI1,"1.45 fold enrichment (6-mer frequency, TF over GST control)"
same,binding signal,SPIB,"1.47 fold enrichment (6-mer frequency, TF over GST control)"
same,binding signal,ELK3,"1.44 fold enrichment (6-mer frequency, TF over GST control)"
same,binding signal,FEV,"1.38 fold enrichment (6-mer frequency, TF over GST control)"
same,binding signal,ETV5,"1.42 fold enrichment (6-mer frequency, TF over GST control)"
same,binding signal,HSF1,"1.18 fold enrichment (6-mer frequency, TF over GST control)"
same,binding signal,SPIC,"1.55 fold enrichment (6-mer frequency, TF over GST control)"
same,binding signal,ELF4,"1.33 fold enrichment (6-mer frequency, TF over GST control)"
same,binding signal,ELK4,"1.56 fold enrichment (6-mer frequency, TF over GST control)"
same,binding signal,ETV2,"1.37 fold enrichment (6-mer frequency, TF over GST control)"
same,binding signal,ELF3,"1.44 fold enrichment (6-mer frequency, TF over GST control)"
same,binding signal,CRX,"1.17 fold enrichment (6-mer frequency, TF over GST control)"
same,binding signal,ETV1,"1.48 fold enrichment (6-mer frequency, TF over GST control)"
